In US20200347384, “Screening artificial nucleic acids by particle display” (THE REGENTS OF THE UNIVERSITY OF CALIFORNIA, published 2020):

Experiments:
[1] = biological target: T1, HIV-1 reverse transcriptase (HIV RT) (Human immunodeficiency virus, UniProt P03366;P03366 P03366:600-1159,P03366:600-1039); assay: MST; two 5' flanking nucleotides deleted; conditions: tags: His-tag (inferred from Ni-NTA immobilisation); XNA; TNA at all positions
[2] = biological target: T1, HIV-1 reverse transcriptase (HIV RT); assay: MST; five 3' flanking nucleotides deleted; conditions: tags: His-tag (inferred from Ni-NTA immobilisation); XNA; TNA at all positions

For TAGTAAATTGATTTAAAAATTTCATAAATGCTACATAA, which binding signal [1] is on record?
The binding signal was ~3 fold reduction in affinity.

With AATAGTAAATTGATTTAAAAATTTCATAAATGCTA as the sequence, how does the binding signal [2] read?
The binding signal was ~3 fold reduction in affinity.
